Hits are enriched below; roughly 4.2% of the tested compounds scored in any of these assays.
Mito fusion act: mitochondrial division inhibition or fusion activation. S. cerevisiae fusion-defective mutant growth rescue, CellTiterGlo 48 h. Potency, µM (titrated, usually from 46.1 µM), for inactives: at the highest dose growth rescue (activation), usual class: activators. 320,000 compounds, 0.23% hits; also: % of control where 0% means no effect; nearly all actives have a fitted effect of over 45% in size
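Luminescent cell viability in 1536-well qHTS format served as the measure of rescued growth in ts fusion-mutant S. cerevisiae cultured on non-fermentable YPEG for 48 hours at 37C.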
MCF10A rerep: inducers of DNA re-replication in MCF 10A breast cells | 350,000 compounds, 2.9% hits | AID 624296 | MCF 10A DNA re-replication, Hoechst nuclear intensity, 48 h | Potency, µM (titrated, usually from 46.1 µM), without a hit: top-dose activity, positive = re-replication, usual class: activators; also: % of control where 0% means no effect; nearly all actives have a fitted effect of over 50% in size
A-T KAP1 phos: candidate therapy for ataxia-telangiectasia | F2112 A-T fibroblasts, KAP-1 phosphorylation AlphaLISA; neocarzinostatin DNA damage 30 min before lysis | 320,000 compounds, 0.19% hits | AID 485349 | Potency, µM (titrated, usually from 57.5 µM), for the others: at the top dose activation, hits mostly activators; also: % of control where 0% means no effect; nearly all actives have a fitted effect of over 45% in size
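hTERT-immortalized A-T patient fibroblasts (F2112), 500 cells/well in OPTI-MEM, 1% FBS, got compounds for 60 min, then NCS for 30 min at 37C. Lysates were then assayed for phospho-KAP-1 by AlphaLISA (anti-pKAP1 donor, anti-KAP1 acceptor beads), 6 hr at 25C.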
SW480 rereplic: induces DNA re-replication in SW480 colon adenocarcinoma cells; AID 624297; 340,000 compounds, 1.8% hits; Potency, µM (titrated, usually from 46.1 µM), inactives show at the highest dose re-replication activation, hits mostly activators; SW480 DNA re-replication, Hoechst DNA content imaging, 48 h; also: % of control where 0% means no effect; nearly all actives have a fitted effect of over 55% in size
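Treated cells incubate 48 hr (37 C, 5% CO2), are stained 40 min with Hoechst, and nuclear fluorescence is enumerated; a rise in nuclei with high DNA signal marks re-replication.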
a7 integrin act: activators of alpha7 integrin expression for muscular dystrophy. alpha7betagal myoblasts, beta-gal FDG fluorescence, 48 h. Potency, µM (series often up to 38.3 µM), without a hit: top-dose activation, most hits filed as activators. 350,000 compounds, 0.064% hits;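 also: 100% = response of the positive control SU9516; nearly all actives have a fitted effect of over 60% in size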
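Alpha7betagal+/- myoblasts (passage 13) were plated 16-24 hr, then exposed to compounds (1:260 dilution of DMSO stock) for 48 hours at 37C. After MPER lysis, β-galactosidase reporter activity was read as FDG fluorescence (ex 480/em 540) after 30 minutes.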
Numbers without * were called inactive. Calls follow the shape of the dose curve; as a rule, active = well fitted activation curve with a large enough effect; inconclusive = small, poorly fitted or top-dose-only effect; inactive = no such curve, though single readings can be large or run the other way. Potency is read from the fitted curve at half-maximal effect.

COc1ccc(CN2C(=O)c3cccc4cccc(c34)C2=O)cc1 was read as Mito fusion act -1%, MCF10A rerep -4%, A-T KAP1 phos 0%, SW480 rereplic 18µM* and a7 integrin act 2%.
O=C(Nc1cccc(Cl)c1Cl)c1ccccc1OCC(=O)N1CCOCC1 was read as Mito fusion act 0%, MCF10A rerep -3%, A-T KAP1 phos 1%, SW480 rereplic -4% and a7 integrin act -19%.
Screening O=C(CN1C(=O)NC2(CCCCCC2)C1=O)N1CCN(S(=O)(=O)c2ccccc2)CC1 returned Mito fusion act 2%, MCF10A rerep 1%, A-T KAP1 phos -6%, SW480 rereplic 1% and a7 integrin act 6%.
Screening Cc1nc(SCC(=O)N2CCN(c3ccccn3)CC2)c(C#N)c(C)c1C returned MCF10A rerep 1%, A-T KAP1 phos 10%, SW480 rereplic -8% and a7 integrin act -18%.
CC(C)(C)NC(=O)C(c1ccccc1F)N(Cc1ccco1)C(=O)c1csnn1 (stereo not drawn) was read as Mito fusion act 2%, MCF10A rerep 0%, A-T KAP1 phos -1%, SW480 rereplic 0% and a7 integrin act 25%.
`C=Cc1c(C)/c2[n-]/c1=C\c1[n-]c(c(CC)c1C)/C=c1\[n-]c3c(c1C)C(=O)C(C(=O)[O-])C=3c1[n-]c(c(C)c1CCC(=O)[O-])\C=2.[Cu].[Na+].[Na+]` (stereo not drawn) gave MCF10A rerep -16% and SW480 rereplic -19%.
CNc1ccc(Br)cc(C(=O)/C=C/c2ccc(OC)cc2OC)c1=O was read as Mito fusion act inconclusive, MCF10A rerep inconclusive, A-T KAP1 phos -7%, SW480 rereplic 0% and a7 integrin act -41%.
`Cc1ccc(N(C(C)C(=O)N2CCOCC2)S(C)(=O)=O)cc1C` (stereo not drawn) gave Mito fusion act 0%, MCF10A rerep -13%, A-T KAP1 phos 5%, SW480 rereplic 23µM* and a7 integrin act inconclusive.
Screening Nc1nn(-c2ccccc2)c(N)c1N=Nc1ccccc1F returned Mito fusion act 6%, MCF10A rerep 8.2µM*, A-T KAP1 phos 2%, SW480 rereplic 10µM* and a7 integrin act 38%.
`O=C(N/N=C1\NC(=O)C(CO)(CO)S1)c1ccccc1` gave Mito fusion act 1%, MCF10A rerep 1%, A-T KAP1 phos 8%, SW480 rereplic -10% and a7 integrin act 15%.
CCC(=O)Oc1oc(-c2ccccc2)nc1C=Nc1ccc(C)cc1 was read as Mito fusion act -7%, MCF10A rerep 12%, A-T KAP1 phos -4%, SW480 rereplic -96% and a7 integrin act -10%.
CCOc1ccc(C(CCc2ccccc2)NC(=O)c2ccccc2F)cc1OCC (stereo not drawn) was read as Mito fusion act 0%, MCF10A rerep -20%, A-T KAP1 phos 8%, SW480 rereplic -1% and a7 integrin act 0%.
CC(=O)c1c(C)[nH]c(C(=O)Nc2cccc(S(=O)(=O)N(C)c3ccccc3)c2)c1C was read as Mito fusion act 4%, MCF10A rerep 23µM*, A-T KAP1 phos -5%, SW480 rereplic 23µM* and a7 integrin act 11%.
`Cc1ccc(S(=O)(=O)Nc2ccccc2-c2ccccc2)cc1` gave Mito fusion act 7%, MCF10A rerep 1.3µM*, A-T KAP1 phos -3%, SW480 rereplic 0.82µM* and a7 integrin act 0%.
For COc1ccc(NC(=S)NCCCc2ccccc2)cc1 the results were Mito fusion act -1%, MCF10A rerep -1%, A-T KAP1 phos -11%, SW480 rereplic 18µM* and a7 integrin act -5%.
Screening Cc1ccc(S(=O)(=O)n2cccc2/C=C/[N+](=O)[O-])cc1 returned a7 integrin act -62%.
For CC(C)(C)CC(=O)Nc1cc2c3c(c1)CCC(=O)N3CCC2 the results were Mito fusion act 8%, MCF10A rerep -2%, A-T KAP1 phos 10%, SW480 rereplic -2% and a7 integrin act -35%.
`O=C1CCCN1CCCNS(=O)(=O)c1ccc(F)c(F)c1` gave Mito fusion act 0%, MCF10A rerep -2%, A-T KAP1 phos 4%, SW480 rereplic -11% and a7 integrin act 28%.
`CN1CCN(C(=S)SCC(=O)Nc2nc(-c3ccccc3)c(-c3ccccc3)o2)CC1` gave Mito fusion act -2%, MCF10A rerep 12µM*, A-T KAP1 phos -6%, SW480 rereplic -108% and a7 integrin act -18%.
`Nc1nc(Cl)cc(NCCc2ccc(O)cc2)n1` gave Mito fusion act 4%, MCF10A rerep 1%, A-T KAP1 phos -4%, SW480 rereplic -13% and a7 integrin act -17%.
`CCN1CCN(C(=O)/C=C/c2ccc(C)o2)CC1` gave Mito fusion act -2%, MCF10A rerep -64%, A-T KAP1 phos -7%, SW480 rereplic 69% and a7 integrin act 23%.
COc1cccc(/C=N/NC(=S)NC2CC3CC2C2C=CCC32)c1O (stereo not drawn) was read as Mito fusion act -3%, MCF10A rerep inconclusive, A-T KAP1 phos -23%, SW480 rereplic 14% and a7 integrin act -60%.
`O=C(Nc1cc(Sc2nc3ccccc3s2)cc([N+](=O)[O-])c1)c1ccccc1` gave Mito fusion act inconclusive, MCF10A rerep inconclusive, A-T KAP1 phos 2%, SW480 rereplic 2% and a7 integrin act -27%.
Cc1nc(-c2ccccc2)sc1C(=O)NN was read as Mito fusion act 3%, MCF10A rerep 18µM*, A-T KAP1 phos -8%, SW480 rereplic inconclusive and a7 integrin act -1%.
`CCc1nnc(NC(=O)c2ccc(S(=O)(=O)N(C)c3ccccc3)cc2)o1` gave Mito fusion act 19%, MCF10A rerep 7%, A-T KAP1 phos 3%, SW480 rereplic 15µM* and a7 integrin act -29%.
CN(C)/C=C/C(=O)c1cnc(-c2cccc(Cl)c2)s1 was read as Mito fusion act 3%, MCF10A rerep 0.65µM*, A-T KAP1 phos 0%, SW480 rereplic -1% and a7 integrin act 37%.
For Cc1c(C(N)=O)c(-c2ccccc2)nn1-c1ccccc1 the results were Mito fusion act 5%, MCF10A rerep -3%, A-T KAP1 phos 6%, SW480 rereplic -1% and a7 integrin act -1%.
For COc1cc2oc3cc(C#Cc4ccc(N)cc4)ccc3c(=O)c2cc1OC the results were MCF10A rerep 9.2µM*, SW480 rereplic 9.2µM* and a7 integrin act -25%.
Screening CC1=Cc2ccccc2C(C#N)N1C(=O)c1ccccc1 (stereo not drawn) returned Mito fusion act 13µM*, MCF10A rerep inconclusive, A-T KAP1 phos 0%, SW480 rereplic inconclusive and a7 integrin act -4%.
CN(CCc1ccccc1)C(=O)c1ccc(NC(=O)Cc2ccc(NC(=O)C3CCCN(C(=O)C4CC4)C3)cc2)cc1 (stereo not drawn) was read as MCF10A rerep -16%, SW480 rereplic 18µM* and a7 integrin act 0%.
For COc1ccc2nc(NC(=O)Nc3ccccc3OC)sc2c1 the results were Mito fusion act inconclusive, MCF10A rerep inconclusive, A-T KAP1 phos -3%, SW480 rereplic 2.9µM* and a7 integrin act 32%.

Source: PubChem BioAssay (National Center for Advancing Translational Sciences (NCATS))
